This excerpt belongs to a sample that is enriched for hits.
Chlamy TAG = algal TAG accumulation induction; calls only at 10 µM (by protocol); Chlamydomonas reinhardtii TAG, Nile Red fluorescence, 72 h; hit rate 0.84% among 44,000; call rule not given here;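 note: hits raise Nile Red signal meaning more stored TAG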
Each line names hits and unclear results; the compound was inactive in the other large screens.

CN1CCCN(Cc2cccc(Br)c2)CC1	none
Cc1cc(C)c(S(=O)(=O)N2CCN(c3ccccc3)CC2)cc1Br	none
O=C(CN1CCCCC1)NC12CC3CC(CC(C3)C1)C2	Chlamy TAG active
COc1ccc(CN(C)C2CCCCC2)c(C)c1C	Chlamy TAG active
CN1CCN(C2C3CC4CC(C3)CC2C4)CC1 (stereo not given)	Chlamy TAG active
O=C(Nc1ccccc1Br)c1ccccc1Cl	none
OCc1cn(-c2ccccc2)nc1-c1ccc(Cl)cc1	none
CCN(CC)c1ccc(CN2CCOCC2)cc1	none
CC(=O)c1ccc(NC(=O)C2CC(=O)N(c3ccccc3)C2)cc1 (stereo not given)	none
CNCC(=O)NCC12CC3CC(CC(C3)C1)C2	none
CS(=O)(=O)N(CC(=O)N1CCCCCC1)c1ccc(I)cc1	none
O=C(O)C1CC=CCC1C(=O)Nc1ccc(F)cc1F (stereo not given)	Chlamy TAG active
Clc1cc(Br)ccc1OCCCN1CCOCC1	Chlamy TAG active
COc1cc(C(=O)Nc2ccc(S(=O)(=O)Nc3ncccn3)cc2)cc(OC)c1OC	Chlamy TAG active
CN1CCN(Cc2ccc(-c3ccccc3Cl)o2)CC1	Chlamy TAG active
Clc1ccc(CN2CCOCC2)cc1Cl	none
Cc1cc(C)c(S(=O)(=O)N2CCN(C)CC2)cc1Br	Chlamy TAG active
COc1ccccc1N1CCN(Cc2ccc(OC)c(C)c2OC)CC1	none
Cc1nc(C)c(C(=O)NCc2ccccc2)s1	none
COc1cccc(CN2CCCN(C)CC2)c1	none
CC(C)c1ccc(CN2CCOCC2)cc1	Chlamy TAG active
CN(CCC#N)C12CC3CC(CC(C3)C1)C2	Chlamy TAG active
O=C(c1ccc(C(=O)N2CCc3ccccc32)s1)N1CCc2ccccc21	none
Cc1cc(C)n(C(=O)Nc2ccccc2)n1	none
O=C(O)CSc1nc2ccc([N+](=O)[O-])cc2[nH]1	none
O=[N+]([O-])c1ccc(S(=O)(=O)N2CCN(Cc3cc(Br)ccc3O)CC2)cc1	none
CSc1ccccc1C(=O)Nc1cccnc1	none
Cc1ccc(C(C)CCN2CCN(C)CC2)o1 (stereo not given)	none
Cc1ccc(Cl)cc1NC(=O)C1CC=CCC1C(=O)O (stereo not given)	none
COc1ccc(C(=O)N2CCN(C3C4CC5CC(C4)CC3C5)CC2)cc1 (stereo not given)	none
CCSc1nc2cc(Cl)ccc2s1	none
O=[N+]([O-])c1ccccc1-c1ccc(CN2CCCCCC2)o1	none
COc1ccc(CN(C)C2CCN(C)CC2)c(OC)c1OC	none
O=C1C(N2CCCC2)=C(N2CCN(S(=O)(=O)c3ccccc3)CC2)C(=O)c2ccccc21	none
O=[N+]([O-])c1ccc(CN2CCN(Cc3cc(Br)ccc3O)CC2)cc1	Chlamy TAG active
Fc1ccc(C2=CSC3=NCCN23)cc1	none
O=[N+]([O-])c1ccc(CN2CCCCC2)cc1	none
CN(Cc1ccccc1)C(=O)c1ccc(Br)cc1	none
COCC(C)NC1C2CC3CC(C2)CC1C3 (stereo not given)	none
CC(C)(C)c1ccc(C(=O)Nc2ccc(NC(=O)c3ccccc3[N+](=O)[O-])cc2)cc1	none
COc1cc2c(cc1OC)CN(Cc1ccc([N+](=O)[O-])cc1)CC2	none
COCC(=O)Nc1ccc(S(=O)(=O)N2CCOCC2)cc1	none
CC(C)c1ccc(CNC(=O)C(C)N2C(=O)c3ccccc3C2=O)cc1 (stereo not given)	none
CC(C(=O)NCc1ccc(Cl)cc1)N(c1ccccc1)S(C)(=O)=O (stereo not given)	Chlamy TAG active
CN1CCN(CCOCCSc2ccc(Cl)cc2)CC1	none
CNCC(=O)NC12CC3CC(CC(C3)C1)C2	none
Cc1ccccc1C(=O)Nc1ccc(Cl)cc1Cl	none
COCc1cc(=O)[nH]c(SCC(=O)Nc2ccc(Cl)c(Cl)c2)n1	none
CS(=O)(=O)N(CC(=O)Nc1ccc(F)cc1)c1ccc(F)cc1	none
CN(C)c1nc(-c2ccccc2)c(NC(=O)c2ccccc2)c(-c2ccccc2)n1	none
C=CCNCC(=O)NC12CC3CC(CC(C3)C1)C2	Chlamy TAG active
CS(=O)(=O)NCCC(c1ccccc1)c1ccccc1	none
Cc1cc(C)c(S(=O)(=O)N2CCN(C)CC2)cc1C	none
COc1ccc(CCNC(=O)c2cc(OC)c(OC)c(OC)c2Br)cc1OC	none
O=[N+]([O-])c1ccc(CN2CCN(c3ccccc3)CC2)o1	none
Cc1cc(Br)ccc1OCCN1CCOCC1	none
C/C=C/CSC1=C(C#N)C(c2cccs2)C(C(C)=O)=C(C)N1 (stereo not given)	none
CC(C(=O)NC1CCCCCC1)N(c1ccccc1)S(C)(=O)=O (stereo not given)	none
O=Cc1c(Sc2ccc(Cl)cc2)nc2ccccn2c1=O	none
Brc1ccc(Cn2cnc3ccccc32)cc1	none
Cc1cc(OCC(O)CN2CCN(c3ccccc3)CC2)ccc1C(C)C (stereo not given)	none
COc1cccc(-c2nc(-c3ccc(NC(=O)c4ccc(Br)o4)cc3)no2)c1	none
COc1ccc(N2CCN(C(=O)COc3ccc(Cl)cc3)CC2)cc1	none
N#Cc1c(N)nc(C(Cl)(Cl)Cl)nc1-c1ccccc1	none
COc1ccc(CN2CCCCC2C)c(C)c1C (stereo not given)	none
Cn1c(=O)c([N+](=O)[O-])c(N2CCN(C3CCCC3)CC2)c2ccccc21	none
Cc1ccc(C(=O)N2CCN(c3ccccc3)CC2)o1	none
Nc1nc(N2C(=O)c3ccccc3C2=O)nn1-c1ccccc1	none
CCOC(=O)N1CCN(CC(O)COc2ccc(C(C)(C)C)cc2)CC1 (stereo not given)	none
COc1cc(C)c(S(=O)(=O)NCCN2CCOCC2)cc1C	none
Fc1ccccc1CN1CCC(N2CCCCCC2)CC1	none
Cc1c(C(=O)NC2CCCC2)cccc1[N+](=O)[O-]	none
O=S1(=O)N=C(N(Cc2ccco2)c2ccc(O)cc2)c2ccccc21	none
CC(C)(C)c1ccc(OCC(O)CN)cc1 (stereo not given)	none
Cc1ccc(NC(=O)CCC2CCCCC2)c([N+](=O)[O-])c1	none
N#C/C(=C/c1ccc2c(c1)OCO2)c1ccc(Cl)cc1	none
O=C(NCCc1cccc(Cl)c1)c1cccc(Cl)c1	none
Clc1ccc(-n2ncnc2-c2ccncc2)cc1	none
Cc1ccc(NC(=O)CC(C)C)c(NC(=O)CC(C)C)c1	Chlamy TAG active
Cc1ccc2[nH]c3sc(C)nc3c2c1	none
Clc1ccc(OCCOCCN2CCOCC2)c(Br)c1	Chlamy TAG active
O=C(COc1ccc(Cl)cc1)N1CCN(c2cccc(Cl)c2)CC1	none
CC1CCN(C(=O)c2cccc(F)c2F)CC1	none
COc1cccc(CN2CCC(C(=O)NC(C)C)CC2)c1O	none
CN1CCN(CC(O)COc2ccc(Cl)cc2Cl)CC1 (stereo not given)	none
CCCCN(C)Cc1ccccc1[N+](=O)[O-]	none
O=CC(C=O)=C1Sc2ccccc2N1Cc1ccccc1	none
COc1ccc(CN2CCN(C)CC2)cc1OCc1ccccc1	none
COc1cc(Cl)c(S(=O)(=O)NCCCN2CCOCC2)cc1Cl	Chlamy TAG active
CC1(C)CC(NC(=O)CC(c2ccccc2)c2ccccc2)CC(C)(C)N1	none
CN(CC(O)COc1ccc(Br)cc1)C1CCCCC1 (stereo not given)	Chlamy TAG active
Cc1ccc(NC(=O)CCC(=O)O)c(C)c1	none
CN(CCO)C12CC3CC(CC(C3)C1)C2	none

Screening data: PubChem, DiRusso Lab, Biochemistry Department, University of Nebraska
